Screens deposited in PubChem BioAssay by several laboratories.
Mdm2-MdmX inh: inhibitors of human Mdm2/MdmX interaction. O15151+Q00987. inhibition, % at 8 µM. SaOS-2 split-luciferase Mdm2/MdmX complementation, luminescence. 330,000 compounds, 3% hits;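 active means inhibition of at least 50% at 8 µM in the primary screen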
Beta apoptosis: beta cell apoptosis inhibition; INS-1E cytokine-induced death, ATP luminescence, 48 h; percent of positive-control rescue, neutral wells zero; protection from apoptosis, % (concentration not given with the values); 300,000 compounds, 0.8% hits;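 active means Every replicate reaches about 75%, or at least half do and their mean reaches it too, limit read from the data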;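 further: higher means more ATP so stronger rescue from cytokine killing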
Jurkat NFkB inh: lowers PMA/ionomycin-induced NF-kB signal in Jurkat cells; PMA/ionomycin-induced NF-kB luciferase reporter, luminescence; inhibition, % at 4 µM; 330,000 compounds, 0.53% hits; AID 435003; in the data active means inhibition above about 50%
NTR1 agonist: NTR1 (human) agonism. NTR1-U2OS beta-arrestin-GFP spot imaging, agonist mode. activation, % at 20 µM. P30989. 330,000 compounds, 0.17% hits. AID 493036;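 active means activation at or above 40% of the spot to cytoplasm intensity ratio, with at least 20 cells analyzed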
Target sequence (P30989 whole entry, looked up): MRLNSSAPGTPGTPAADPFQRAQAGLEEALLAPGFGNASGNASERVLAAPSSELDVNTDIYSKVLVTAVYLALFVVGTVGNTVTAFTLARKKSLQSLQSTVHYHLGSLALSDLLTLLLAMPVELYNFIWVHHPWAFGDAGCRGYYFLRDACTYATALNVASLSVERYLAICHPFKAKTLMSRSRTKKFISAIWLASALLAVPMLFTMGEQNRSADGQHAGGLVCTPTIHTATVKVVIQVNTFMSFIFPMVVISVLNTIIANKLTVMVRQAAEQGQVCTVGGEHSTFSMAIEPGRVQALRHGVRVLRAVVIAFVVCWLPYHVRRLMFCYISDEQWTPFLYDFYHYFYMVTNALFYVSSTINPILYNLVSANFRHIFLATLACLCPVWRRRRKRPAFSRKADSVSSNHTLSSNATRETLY
Bfl-1 A1 inh: inhibitors of the anti-apoptotic protein A1, read as caspase activation | MEF A1-2A-BIM cells, Caspase-Glo 3/7 luminescence, 3 h; percent of clofoctol response, vehicle zero | caspase activation, % (no concentration beside the values) | AID 2462 | 330,000 compounds, 0.066% hits;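 active means over half of replicate activation scores above 10%, or exactly half above 10 with the replicate mean above 10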
697 NFkB inh: inhibitors of the PMA/ionomycin-induced NF-kB reporter in 697 B cells | inhibition, % at 4 µM | AID 435022 | 697 B-cell NF-kB luciferase reporter, 16 h | 330,000 compounds, 0.33% hits; in the data active means inhibition above about 35%
Of the large screens only hits and unclear results are named; the others gave an inactive call. Shown are actives, neighbours in structure and some others; about 3.8% of the full set was active somewhere.

Cc1csc2ncnc(NCCc3ccccn3)c12	Beta apoptosis 79
CCOC(=O)N1CCN(C(=O)CSCC(=O)Nc2nc(-c3ccc(-c4ccccc4)cc3)cs2)CC1	Beta apoptosis 89.5
CCCCn1c(N)c(N(CCOC)C(=O)c2ccc3c(c2)C(=O)N(c2ccccc2Cl)C3=O)c(=O)[nH]c1=O	none
N#Cc1c(Nc2ccccc2)sc(C(=O)c2ccc(F)cc2)c1N	Beta apoptosis 90.6
O=[N+]([O-])c1ccc(O)c(/C=N/Nc2ccccn2)c1	Beta apoptosis 105.4 (no result: Mdm2-MdmX inh, Jurkat NFkB inh, NTR1 agonist, 697 NFkB inh)
CC[C@]12c3[nH]c4cc(-c5ccco5)ccc4c3CCN1C(=O)[C@@H](CC(=O)NC(C)(C)C)C[C@@H]2C(=O)N1CCN(C(=O)C2CC2)CC1	none (no result: Beta apoptosis, Jurkat NFkB inh, Bfl-1 A1 inh)
CCOc1ccccc1NC(=O)NC1(C(=O)NCC2CCCO2)CCCCC1 (stereo not given)	none
COc1ccc2c(c1)C(C)=CC(C)(C)N2S(=O)(=O)c1ccc(Br)cc1	none (no result: Mdm2-MdmX inh, Jurkat NFkB inh, NTR1 agonist, 697 NFkB inh)
CCOC(=O)CNC(=O)C1(/C=C/c2ccccc2)CC(=O)N1c1ccc(C)cc1 (stereo not given)	none
CN1CCN(S(=O)(=O)c2cccc(C(=O)N(C)C(c3ccccc3)c3ccccc3)c2)CC1	none
CC(C)C[C@H](NC(=O)C1CCN(S(=O)(=O)c2ccccc2)CC1)C(=O)NCc1ccncc1	none
CCOc1ccc(Br)cc1S(=O)(=O)N1CCSC1	none (no result: Beta apoptosis)
Cc1nc2ccccc2n1Cc1ccc(Br)cc1	Beta apoptosis 96
COc1cc(CN2CCc3ccccc3C2)cc([N+](=O)[O-])c1O	none
CC(=O)Nc1ccc(NC2=C/C(=N/S(=O)(=O)c3cccs3)c3ccccc3C2=O)cc1	Beta apoptosis 101.1
CCN(C(=O)N1CCOCC1)c1ccccc1C	none
COc1ccc2c(c1)C(=O)[C@@H](O)[C@H](c1ccc(OC)c(Br)c1)O2	Beta apoptosis 76.6
CC(C)(C)c1cc(NCCCn2ccnc2)n2ncc(-c3ccccc3)c2n1	Beta apoptosis 113.5
COc1cnc(-c2ccccn2)nc1Sc1ccccc1Cl	Beta apoptosis 86.1
O=C(NC(O)C(=O)c1ccccc1)c1ccccn1 (stereo not given)	none
COc1ccc(C2=NOC(C(=O)NCc3ccco3)C2)cc1 (stereo not given)	none
O=C(Nc1ccc(C(F)(F)F)cc1)C1CCN(S(=O)(=O)c2ccc(N3CCCC3=O)cc2)CC1	Beta apoptosis 101
CCn1c(-c2ccc(N(C)C)cc2)nc2ccccc21	Beta apoptosis 112.8
CCOc1ccccc1N(CC(=O)Nc1ccccc1)S(=O)(=O)c1ccccc1	none
COc1ccccc1NC(=O)Cn1cc(C(=O)c2ccco2)c2ccccc21	Beta apoptosis 86.7
COc1ccc(S(=O)(=O)N2CCOCC2)cc1NC(=O)c1ccc(=O)[nH]c1	none (no result: Beta apoptosis, Bfl-1 A1 inh)
CCOC(=O)Cc1csc(NC(=O)c2ccc(C)c(S(=O)(=O)N3CCOCC3)c2)n1	none (no result: Beta apoptosis, Bfl-1 A1 inh)
Nn1c(COc2ccccc2F)nnc1SCC(=O)NC1CCS(=O)(=O)C1 (stereo not given)	none (no result: Beta apoptosis)
CC(C)Oc1ccc(CNC(=O)CC(c2ccccc2)c2cc(Cl)ccc2O)cc1 (stereo not given)	NTR1 agonist 51
O=C(CN1CCN(Cc2ccc(F)cc2Cl)CC1)NCc1ccccc1	none
c1ccc(CCNc2ncnc3sccc23)nc1	none
CC(C)Cn1c(N)c(C(=O)COC(=O)C2CC(=O)N(c3ccc4c(c3)OCCO4)C2)c(=O)n(C)c1=O (stereo not given)	none (no result: Beta apoptosis)
Cc1nc(NC(=O)C23CC4CC(CC(C4)C2)C3)sc1Cc1ccc2c(c1)OCO2	Beta apoptosis 102
CC(=O)Nc1sc2c(c1C#N)CCC(C)C2 (stereo not given)	none
COc1cc(CN2CCc3ccccc3C2)ccc1O	Beta apoptosis 142, Bfl-1 A1 inh 33
CCc1ccc(-n2c(C)cc(/C=N/NC(=O)c3ccncc3)c2C)cc1	Beta apoptosis 106
O=C(NCc1cccnc1)c1cc(-c2ccco2)on1	Beta apoptosis 101
COc1ccccc1-c1cn[nH]c1-c1ccc(OCc2ccc([N+](=O)[O-])cc2)cc1O	none
O=C(CCCCCCCCCCC(=O)NCc1cccnc1)NCc1cccnc1	Beta apoptosis 112
CN(c1ccccc1)c1ccc(/C=C/[N+](=O)[O-])cc1	Beta apoptosis 89.2 (no result: Mdm2-MdmX inh, Jurkat NFkB inh, NTR1 agonist, 697 NFkB inh)
NC(=O)c1ccc(N2CCN(S(=O)(=O)c3cccs3)CC2)c([N+](=O)[O-])c1	Beta apoptosis 82, Bfl-1 A1 inh inconclusive
CC(=O)N1CCc2cc(S(=O)(=O)NCCC3=CCCCC3)ccc21	Beta apoptosis 87.5
Cc1ccc(-c2c[n+](Cc3ccc(Cl)c(Cl)c3)c3n2CCC3)cc1	Beta apoptosis 89.0
Oc1c(Cl)cc(CN2CCCCC2)c2cccnc12	Beta apoptosis 111.2
NNC(=O)c1cccc(COc2ccccc2Br)c1	none
COc1ccc(CCNC(=O)CCC(=O)n2ncc3cc(C)ccc32)cc1OC	none
CC1Nc2ncnc(N3CCc4ccccc4C3)c2N(Cc2ccc(Cl)cc2)C1=O (stereo not given)	none
COc1ccc(CCC(=O)N2CCCc3ccccc32)cc1	none
CN(Cc1ccccc1F)C(=O)CN1CCN(S(=O)(=O)c2ccc3c(c2)OCCCO3)CC1	none
Cc1ccc(NC(=O)c2ccc(NCc3ccco3)c([N+](=O)[O-])c2)cc1Cl	Bfl-1 A1 inh 31
O=C(CNC(=O)c1ccccc1F)NCc1ccncc1	none
C=CCN1C(=O)N/C(=C/c2ccc(N3CCOCC3)o2)C1=O	Beta apoptosis 109
Cc1cc(C)c(S(=O)(=O)/N=C2/C=C(Sc3ncn[nH]3)C(=O)c3ccccc32)cc1C	Beta apoptosis 129 (no result: Mdm2-MdmX inh, Jurkat NFkB inh, NTR1 agonist, 697 NFkB inh)
CCc1ccc(S(=O)(=O)Nc2ccc(O)c3c(=O)cc(-c4ccccc4Cl)oc23)cc1	none
CCOC(=O)C1(Cc2cccc(Cl)c2)CCCN(C(=O)c2cc(CC)on2)C1 (stereo not given)	none
CN1[C@@H]2CCC[C@H]1CC(NC(=O)c1nn(C)c3ccccc13)C2 (stereo not given in full)	none
O=C(N/N=C/c1cc([N+](=O)[O-])ccc1O)c1cc(-c2ccccc2)nc2ccccc12	Beta apoptosis 116.6
C=CCC(c1ccccc1)N(C(C)=O)c1ccco1 (stereo not given)	none
O=C(COC(=O)CCc1ccccc1)NC1CCS(=O)(=O)C1 (stereo not given)	none
Cc1ccc(C(=O)Nc2ncc([N+](=O)[O-])s2)cc1	none (no result: Mdm2-MdmX inh, Jurkat NFkB inh, NTR1 agonist, 697 NFkB inh)
Cc1cccc(C)c1C(=NCCN(C)C)c1ccccc1	none
COc1ccc(C)cc1Nc1n[n+](-c2ccccc2)c(-c2ccc(OC)c(OC)c2OC)s1	Beta apoptosis 95.7
COc1ccccc1CCCNC(=O)C1CCC(=O)N(Cc2ccccc2F)C1 (stereo not given)	Bfl-1 A1 inh 8.6
Cc1ccc(OS(=O)(=O)c2c(C)nn(C)c2Cl)c(C)c1	none
COc1ccc(/C=C/C(=O)NC(=S)Nc2ccccc2C(=O)NC2CCCCC2)cc1	Beta apoptosis 79
